Wnt act: activates Wnt/beta-catenin signaling in a reporter cell assay | activator, plate reader | activation, % at 9.35 µM | 300,000 tested, 1.2% active; in the data active = activation above about 30%, passing the limit was not always enough; inconclusive = no clear call, values can overlap the other calls;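 note: 0% = neutral control wells and 100% = positive control wells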
MITF act: MITF TRPM1 promoter activation in melanoma cells | SK-MEL-5 TRPM1-promoter luciferase, 24 h; % of positive control, neutral wells = 0 | activation, % at 12.5 µM | 300,000 tested, 0.75% active;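 active = mean activation of at least 80% with every replicate also reaching 80%; inconclusive = mean reaches 80% but some replicate falls short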;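 note: 0% = neutral control wells and 100% = parthenolide positive control wells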
esBAF inh: inhibitors of esBAF chromatin remodeling in mouse ES cells; Bmi1-luciferase knock-in reporter, 24 h; 100% = twice the neutral-well signal; reporter increase, % at 12.5 µM; 350,000 tested, 2% active; AID 602393; in the data active = activation above about 40%; inconclusive = no clear call, values can overlap the other calls;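 note: 0% = median of the plate's neutral control wells and 100% = double that signal; a rise in the Bmi1 reporter signal indicates esBAF inhibition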
HSF1 inhib: HSF1 inhibition; activity change, negative = inhibition, % at 7.5 µM (by protocol); 300,000 tested, 0.77% active; AID 2098; NIH3T3-HGL HSE-luciferase, MG132-induced, luminescence 8 h; active compounds read low;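 active = more than half of replicate wells show activity change below -50%, luminescence cut by over half; inconclusive = some wells, but at most half, below -50%; inactive = no replicate well below -50%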;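 note: luciferase reports HSF-1 transcriptional activity via heat shock element; 0% = median of DMSO wells and -100% = zero luminescence signal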
HSF1 activator: increases HSF-1 driven luciferase reporter signal; NIH3T3-HGL HSF-1 luciferase reporter, MG132, 8 h; 100% = twice DMSO control signal; activation, % at 9 µM; 300,000 tested, 1.7% active; AID 504408;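 active = mean replicate activation of at least 50% with a set share of replicates each reaching 50%; inconclusive = only one of those two conditions met; inactive = mean below 50% and too few replicates reaching it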;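 note: 0% = median of the neutral control wells and 100% = twice that signal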
Active calls of the source: *; ? = inconclusive; nt = no result shown; ! = repeats disagree. Rows were chosen to be rich in hits. Some 3.8% of all compounds tested hit in one or more screens of this group.

SMILES	Wnt act	MITF act	esBAF inh	HSF1 inhib	HSF1 activator
COc1cc(OC)cc(-c2nc3ccccc3s2)c1	nt	39	40	43	?
O=c1[nH]c(-c2ccc(-c3cccc(Cl)c3)o2)nc2ccccc12	?	104*	58*	nt	nt
O=C(COC(=O)C1=COCCO1)Nc1ccc2c(c1)OCO2	13	4	9	-63*	-72
CC(c1ccco1)N(C(=O)COc1ccc(Cl)cc1)c1ccccn1 (stereo unspecified)	nt	34	72*	nt	nt
C[C@H](CO)N1C[C@H](C)[C@H](CN(C)C(=O)Nc2ccc3c(c2)OCO3)OCCCC[C@H](C)Oc2ccc(NC(=O)Nc3ccccc3)cc2C1=O	nt	nt	2	nt	nt
COc1ccc(NC(=O)C2Cc3cccc(OC)c3O/C2=N\O)cc1 (stereo unspecified)	15	-1	5	-3	7
CCOC(=O)c1sc(-c2ccc(F)cc2)cc1N	nt	98*	57*	28	47
O=C(C[C@@H]1C[C@@H]2c3cc(NC(=O)c4ccc5c(c4)OCO5)ccc3O[C@@H]2[C@H](CO)O1)NCc1cccc(F)c1	nt	nt	-1	nt	nt
N#Cc1nc(-c2ccc(Cl)cc2)oc1NCCc1ccccn1	36*	27	24	18	26
C[C@@H]1CN([C@@H](C)CO)C(=O)c2cc(C#Cc3ccccc3F)cnc2O[C@H]1CN(C)C(=O)Cc1cccnc1	nt	nt	-3	nt	nt
O=C(N[C@H]1CC[C@@H](CC(=O)N2CCN(c3ccccc3)CC2)O[C@@H]1CO)c1ccccc1	nt	nt	-2	nt	nt
COc1ccc(NC(=O)Nc2ccc3c(c2)CC(=O)N([C@@H](C)CO)C[C@@H](C)[C@@H](CN(C)C(=O)Nc2ccc(C(F)(F)F)cc2)O3)cc1	nt	nt	2	nt	nt
CN(C)c1ccc(NC(=O)c2sc(SCC(=O)Nc3nccs3)nc2N)cc1	47*	12	53*	17	32
Cc1ccc(OCC(=O)Nc2ccc(Cl)cc2)c([N+](=O)[O-])n1	41*	110*	63*	nt	nt
CCOC(=O)C1CCN(C(=O)CN2C(=O)NC3(CCCCC3)C2=O)CC1	43*	3	1	nt	nt
CNc1nc(C)c(C(=O)OCC(=O)OC)s1	2	11	8	1	15
CC(=O)N1CCN(c2nc3ccc(Br)cc3s2)CC1	23	79	54*	14	28
O=c1[nH]c2ccccc2nc1-c1ccccc1	24	12	nt	0	3
CN(C)CCN1C(=O)C2C(C(=O)Nc3cc(Cl)cc(Cl)c3)C3C=CC2(O3)C1C(=O)NC1CCCCC1 (stereo unspecified)	-2	5	nt	46	85*
c1coc(C2Nc3ccccc3-c3nc4ccccc4n32)c1 (stereo unspecified)	20	63	46*	10	27
Cc1noc(C)c1NC(=O)Nc1ccc2c(c1)CC(=O)N([C@@H](C)CO)C[C@H](C)[C@H](CN(C)C(=O)Nc1c(C)noc1C)O2	nt	nt	-1	nt	nt
COc1ccc2oc(=O)c(-c3nc4ccccc4o3)cc2c1	103*	43	nt	3	1
CCn1nc(C(=O)NNC(=O)c2ccccc2)c2ccccc2c1=O	12	29	46*	nt	nt
CCCCCCCN(C(=O)CCl)c1cccc(C)c1	nt	-39	nt	-93*	-93
Cc1ccc(CNC(=O)CSc2c3c(nc4ccc(Cl)cc24)CCCC3)o1	nt	nt	1	69	120*
SMILES	Wnt act	MITF act	esBAF inh	HSF1 inhib	HSF1 activator
CCN(CC)C(=O)c1cc2c(=O)n3cccc(C)c3nc2s1	3	-1	27	1	2
O=C(COC(=O)/C=C/c1ccc(C(F)(F)F)cc1)NCCC1=CCCCC1	-1	0	0	-1	4
COc1ccc(S(=O)(=O)Nc2ccc3c(c2)C(=O)N([C@@H](C)CO)C[C@@H](C)[C@@H](CN(C)C(=O)Nc2ccc(F)cc2)O3)cc1	nt	nt	1	nt	nt
CN1/C(=C\C=C2/C(=O)Oc3ccccc3C2=O)C(C)(C)c2ccccc21	52*	nt	nt	6	26
C[C@H](CO)N1C[C@H](C)[C@H](CN(C)C(=O)c2ccccc2)Oc2cc(C3=CCCC3)ccc2S1(=O)=O	nt	nt	1	nt	nt
COc1ccc(N2CCN(c3cc(C)c4ccccc4n3)CC2)cc1	-1	-12	-1	4	11
Cc1ccc(C(=O)Nc2ncc(Cc3ccccc3)s2)o1	51*	35	4	23	54*
O=C(c1cc(Br)c(Br)s1)N1CCc2ccccc2C1	8	15	42*	nt	nt
CC(=O)c1cccc2c(O)c(C3=Nc4ccccc4C3=O)[nH]c12	40*	-38	13	33	62*
COc1ccccc1CNC(=O)C[C@@H]1C[C@@H]2c3cc(NS(C)(=O)=O)ccc3O[C@@H]2[C@@H](CO)O1	nt	nt	4	nt	nt
O=c1c2c3c(sc2[nH]c(=S)n1Cc1ccco1)CCC3	1	3	11	75	94*
Cc1noc(C)c1NC(=O)Nc1ccc2c(c1)C(=O)N(C)[C@H]1CC[C@H](CC(=O)N(C)C)O[C@H]1CO2	nt	nt	2	nt	nt
O=C(N[C@H]1CC[C@H](CCNS(=O)(=O)c2ccc(Cl)cc2)O[C@H]1CO)c1cccnc1	nt	nt	1	nt	nt
CC1CCN(C(=O)CN2C(=O)NC3(CCCCCC3)C2=O)CC1	5	6	12	nt	nt
CC(=O)Nc1ccc(S(=O)(=O)Nc2nc3ccccc3nc2Sc2nncn2C)cc1	14	-8	44*	4	22
CCCNC(=O)c1n[nH]c(=O)c2ccccc12	nt	2	-5	-12	-21
O=C(NCC[C@@H]1CC[C@H](NC(=O)C2CCCCC2)[C@H](CO)O1)c1cnccn1	nt	nt	4	nt	nt
CCC1CCCCN1C(=O)CSc1nnc(-c2cccs2)o1 (stereo unspecified)	nt	nt	35	16	11
CC(c1ccco1)N(C(=O)COc1ccc(Cl)cc1Cl)c1ccccn1 (stereo unspecified)	18	105*	27	-48	-56
COc1cc(Cl)c(C)cc1NC(=O)COc1ccc(C)nc1[N+](=O)[O-]	18	99*	81*	nt	nt
COc1ccc(NC(=O)Nc2ccc3c(c2)CC(=O)N([C@@H](C)CO)C[C@@H](C)[C@@H](CN(C)S(=O)(=O)c2cn(C)cn2)O3)cc1	nt	nt	2	nt	nt
COc1ccc(S(=O)(=O)N[C@H]2CC[C@H](CC(=O)NCc3ccccc3F)O[C@H]2CO)cc1	nt	nt	2	nt	nt
CC[n+]1c(/C=C/c2ccc(OC(C)=O)c(OC)c2)ccc2ccccc21	17	97*	83*	9	22
CCC(=O)c1ccc(OC(=O)c2cccs2)cc1	-7	14	-8	2	7
COc1ccc(C2=NN(S(=O)(=O)c3ccccc3)C(c3ccccc3)C2)cc1 (stereo unspecified)	4	3	9	-1	13
Nc1c(C(=O)NCCc2ccc(Cl)cc2)sc2ccc(S(=O)(=O)N3CCCCC3)cc12	-5	nt	nt	36	63*

Compound activity from PubChem BioAssay.
